Read-out in assay [1]: Interleukin-8 (IL8), CXCL8 (gene 3576)
Put plainly: BSK_CASM3C_IL8: BioMAP Diversity Plus: CASM3C Assay for Interleukin-8 (IL8) Biomarker Activity (AID 2283042).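 Further: IL-8 protein level quantified by ELISA.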 The settings on record: primary human coronary artery smooth muscle cells; actives raise or lower the signal.

Read-out in assay [2]: Human Leukocyte Antigen - DR isotype (HLADR), HLA-DRA (gene 3122)
Put plainly: BSK_CASM3C_HLADR: BioMAP Diversity Plus: CASM3C Assay for Human Leukocyte Antigen - DR isotype (HLADR) Biomarker Activity (AID 2283043).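 Further: cell-surface HLA-DR protein level quantified by ELISA.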 The settings on record: primary human coronary artery smooth muscle cells; actives raise or lower the signal.

Read-out in assay [3]: Macrophage colony-stimulating factor (MCSF), CSF1 (gene 1435)
Put plainly: BSK_CASM3C_MCSF: BioMAP Diversity Plus: CASM3C Assay for Macrophage colony-stimulating factor (MCSF) Biomarker Activity (AID 2283044).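 Further: M-CSF protein amount quantified by ELISA after 24 h exposure.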 Conditions: primary human coronary artery smooth muscle cells; actives raise or lower the signal.

Read-out in assay [4]: Low-density lipoprotein receptor (LDLR), LDLR (gene 3949)
The assay can be described thus: BSK_CASM3C_LDLR: BioMAP Diversity Plus: CASM3C Assay for Low-density lipoprotein receptor (LDLR) Biomarker Activity (AID 2283045).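 Further: LDLR protein level on the cell surface quantified by ELISA.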 The settings on record: primary human coronary artery smooth muscle cells; actives raise or lower the signal.

Read-out in assay [5]: Monocyte Chemoattractant Protein-1 (MCP1), CCL2 (gene 6347)
The assay can be described thus: BSK_CASM3C_MCP1: BioMAP Diversity Plus: CASM3C Assay for Monocyte Chemoattractant Protein-1 (MCP1) Biomarker Activity (AID 2283046).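 Further: MCP-1 level quantified by ELISA 24 h after dosing.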 The settings on record: primary human coronary artery smooth muscle cells; actives raise or lower the signal.

The nature of assay [6]: BSK_CASM3C_Proliferation: Cell Proliferation Assessment in the BioMAP Diversity Plus: CASM3C Assay (AID 2283047).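 Further: sulforhodamine B total protein stain as relative cell number at 560 nm; sub-confluent cells exposed 48 h before staining; fitted both ways against DMSO so gain or loss of cell number.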 Conditions: primary human coronary artery smooth muscle cells.
Read-out in assay [7]: Monokine induced gamma interferon (MIG), CXCL9 (gene 4283)
The assay can be described thus: BSK_CASM3C_MIG: BioMAP Diversity Plus: CASM3C Assay for Monokine induced gamma interferon (MIG) Biomarker Activity (AID 2283048).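 Further: MIG protein level measured by ELISA.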 The settings on record: primary human coronary artery smooth muscle cells; actives raise or lower the signal.

Read-out in assay [8]: serum amyloid A (SAA), SAA1 (gene 6288)
The assay can be described thus: BSK_CASM3C_SAA: BioMAP Diversity Plus: CASM3C Assay for serum amyloid A (SAA) Biomarker Activity (AID 2283049).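 Further: SAA protein level quantified by ELISA.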 The settings on record: primary human coronary artery smooth muscle cells; actives raise or lower the signal.

Assay [9] in a line: BSK_CASM3C_SRB: Viability Assessment in the BioMAP Diversity Plus: CASM3C Assay (AID 2283050).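 Further: total protein by SRB staining as cytotoxicity measure in parallel cultures; cells exposed to compound for 24 h.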 The settings on record: primary human coronary artery smooth muscle cells.
Read-out in assay [10]: Thrombomodulin, THBD (gene 7056)
The assay can be described thus: BSK_CASM3C_Thrombomodulin: BioMAP Diversity Plus: CASM3C Assay for Thrombomodulin Biomarker Activity (AID 2283051).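 Further: thrombomodulin protein level measured by ELISA 24 h after dosing.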 Conditions: primary human coronary artery smooth muscle cells; actives raise or lower the signal.

Read-out in assay [11]: Tissue Factor, F3 (gene 2152)
Put plainly: BSK_CASM3C_TissueFactor: BioMAP Diversity Plus: CASM3C Assay for Tissue Factor Biomarker Activity (AID 2283052).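 Further: cell surface tissue factor protein level read by ELISA.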 The settings on record: primary human coronary artery smooth muscle cells; actives raise or lower the signal.

Read-out in assay [12]: Interferon-gamma inducible Protein 10 (IP10), CXCL10 (gene 3627)
Put plainly: BSK_hDFCGF_IP10: BioMAP Diversity Plus: hDFCGF Assay for Interferon-gamma inducible Protein 10 (IP10) Biomarker Activity (AID 2283053). The settings on record: primary human foreskin fibroblasts; actives raise or lower the signal. The procedure, abridged: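 Primary foreskin fibroblasts, human; 24 h compound exposure; IP-10 by ELISA; bidirectional fit vs DMSO.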

Read-out in assay [13]: Urokinase-type plasminogen activator receptor (uPAR), PLAUR (gene 5329)
Put plainly: BSK_CASM3C_uPAR: BioMAP Diversity Plus: CASM3C Assay for Urokinase-type plasminogen activator receptor (uPAR) Biomarker Activity (AID 2283054).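 Further: cell-surface uPAR protein level quantified by ELISA.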 Conditions: primary human coronary artery smooth muscle cells; actives raise or lower the signal.

Read-out in assay [14]: Vascular cell adhesion molecule 1 (VCAM1), VCAM1 (gene 7412)
Put plainly: BSK_CASM3C_VCAM1: BioMAP Diversity Plus: CASM3C Assay for Vascular cell adhesion molecule 1 (VCAM1) Biomarker Activity (AID 2283055).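 Further: VCAM-1 protein level quantified by ELISA on the cells.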 The settings on record: primary human coronary artery smooth muscle cells; actives raise or lower the signal.

Read-out in assay [15]: Collagen III, COL3A1 (gene 1281)
Put plainly: BSK_hDFCGF_CollagenIII: BioMAP Diversity Plus: hDFCGF Assay for Collagen III Biomarker Activity (AID 2283056). Conditions: primary human foreskin fibroblasts; actives raise or lower the signal. The procedure, abridged: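 Cells: human foreskin fibroblasts, primary. Dosing followed by 24 h incubation, then ELISA for collagen III. Both increases and decreases scored relative to DMSO.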

Read-out in assay [16]: Epidermal growth factor receptor (EGFR), EGFR (gene 1956)
Put plainly: BSK_hDFCGF_EGFR: BioMAP Diversity Plus: hDFCGF Assay for Epidermal growth factor receptor (EGFR) Biomarker Activity (AID 2283057). The settings on record: primary human foreskin fibroblasts; actives raise or lower the signal. The procedure, abridged: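 hDFCGF system, primary human foreskin fibroblasts; compound 24 h; EGFR measured by ELISA; DMSO = negative control/baseline; bidirectional fitting.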

Read-out in assay [17]: Interleukin-8 (IL8), CXCL8 (gene 3576)
Put plainly: BSK_hDFCGF_IL8: BioMAP Diversity Plus: hDFCGF Assay for Interleukin-8 (IL8) Biomarker Activity (AID 2283058). The settings on record: primary human foreskin fibroblasts; actives raise or lower the signal. The procedure, abridged:
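IL-8 levels from compound-treated primary human fibroblasts were read by ELISA at 24 h, with DMSO serving as baseline for bidirectional fitting.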

Assay [18] is described as follows: BSK_hDFCGF_Proliferation: Cell Proliferation Assessment in the BioMAP Diversity Plus: hDFCGF Assay (AID 2283059).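 Further: curves fitted for both rise and fall of signal versus DMSO baseline.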 Conditions: primary human foreskin fibroblasts. The procedure, abridged: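 Total protein read at 560 nm after 0.1% SRB staining of TCA-fixed human skin fibroblasts, […]. Activity is fitted in both directions relative to DMSO as baseline.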

Read-out in assay [19]: Macrophage colony-stimulating factor (MCSF), CSF1 (gene 1435)
Put plainly: BSK_hDFCGF_MCSF: BioMAP Diversity Plus: hDFCGF Assay for Macrophage colony-stimulating factor (MCSF) Biomarker Activity (AID 2283060). Conditions: primary human foreskin fibroblasts; actives raise or lower the signal. The procedure, abridged: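 M-CSF levels, determined by ELISA, are taken at 24 h after dosing human skin fibroblasts. Responses in either direction are fitted with DMSO serving as the baseline.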

The nature of assay [20]: BSK_hDFCGF_SRB: Viability Assessment in the BioMAP Diversity Plus: hDFCGF Assay (AID 2283061).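 Further: cells exposed to compound for 24 h before the read.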 Conditions: primary human foreskin fibroblasts. The procedure, abridged: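 Cells were dosed with test chemical, cultured 24 h, fixed with 10% TCA, then stained with 0.1% SRB and read at 560 nm. The fibroblasts were human foreskin primary cells, and DMSO served as baseline.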

Our source for the outcome and AC50 values is PubChem BioAssay (EPA / NIEHS).

Structures are written as SMILES. Values joined by “and” are separate entries in the source; they are usually repeats but may differ in a detail not shown here. Identical values can stand only once. Where a structure was tested more than once in an assay, its records may differ in their call. Active and inactive are the calls of the source. How the source made its calls: active means hit-call score of the fitted dose curve at least 0.9, where 1 is the maximum; inactive means score below 0.9.

Broadly, the AC50 is the midpoint of the concentration-response curve, whichever way the signal moves. With `CC(c1ccc(O)cc1)(c1ccc(O)cc1)c1ccc(O)cc1`, the outcome in [1], in assay [4], in [8], in assay [10], in assay [11] and in assay [16] was inactive. In addition, the half-maximal activity concentration (AC50) in assay [2] was 4.44 µM (active); in assay [3], 3.11 µM (active); in assay [5] it was 5.43 µM (active); in assay [6], 27.2 µM (active); in [7] it was 5.35 µM (active); in [9] it was 4.79 µM (active). In addition, the concentration at half-maximal activity (AC50) in assay [12] was 25.6 µM (active); in [13], 6.77 µM (active); in assay [14] it was 5.31 µM (active); in assay [15], 3.78 µM (active); in assay [17], 36.6 µM (active); in assay [18], 23.6 µM (active). For the same compound, the AC50 in assay [19] was 16.5 µM (active); in [20], 29.2 µM (active).

`O=S(=O)(O)C(F)(F)C(F)(F)C(F)(F)C(F)(F)F`: the outcome in [1], in [2], in assay [3], in assay [4], in assay [5] and in assay [6] was inactive. The result in assay [7], in assay [8], in assay [9], in [10], in assay [11] and in assay [12] was inactive. Besides, the result in assay [13], in assay [14], in assay [15], in assay [16], in assay [17] and in [18] was inactive. Moreover, in assay [20], the outcome was inactive. The half-maximal activity concentration (AC50) in assay [8] was 0.558 µM (active).

For `CC#Cc1cc(C)nc(Nc2ccccc2)n1`, the outcome in assay [1], in [2], in assay [3], in [4], in assay [5] and in [6] was inactive. Further, the result in [7], in assay [8], in assay [9], in assay [10], in assay [11] and in [12] was inactive. Also, the outcome in [13], in [14], in assay [15], in assay [16], in assay [17] and in [18] was inactive. Moreover, the outcome in assay [19] and in assay [20] was inactive.

Turning to `O=C(O)C(F)(F)C(F)(F)C(F)(F)C(F)(F)C(F)(F)C(F)(F)C(F)(F)C(F)(F)C(F)(F)F`, the result in [1], in [2], in [3], in [4], in assay [5] and in assay [6] was inactive. Further, the outcome in [7], in assay [8], in assay [9], in [10], in assay [11] and in [13] was inactive. For the same compound, the result in [14] and in assay [16] was inactive. Moreover, the concentration at half-maximal activity (AC50) was 28.5 µM (active) and 29.1 µM (active) and 32.8 µM (active) in [12]; 41.3 µM (active) and 30 µM (active) in assay [14]; 29.7 µM (active) and 30 µM (active) in [15]; 7.6 µM (active) in assay [16]; 36.9 µM (active) and 57.3 µM (active) and 55.1 µM (active) in assay [17]; 13.5 µM (active) and 16.5 µM (active) and 17.1 µM (active) in assay [18]. The AC50 in [20] is 28.5 µM (active) and 48.8 µM (active) and 49 µM (active).

For `Cc1cc2c3c(c1)C(c1ccccc1)=N[C@@H](NC(=O)c1ccncc1)C(=O)N3CC2`, the outcome in assay [1], in assay [2], in assay [3], in assay [4], in [5] and in assay [6] was inactive. Further, the outcome in [7], in assay [8], in assay [9], in assay [10], in assay [11] and in [12] was inactive. Further, the result in [13], in assay [14], in assay [15], in assay [16], in [17] and in [19] was inactive. The outcome in assay [20] was inactive. Further, in [18], the AC50 is 11.5 µM (active).

Consider `Nc1ccc(-c2ccc(N)cc2)cc1`, for which the result in assay [1], in [2], in assay [3], in assay [4], in assay [5] and in assay [6] was inactive. Also, the result in [7], in [8], in assay [9], in assay [10], in [11] and in assay [12] was inactive. In addition, the outcome in assay [13], in [14], in assay [15], in assay [16], in assay [17] and in assay [18] was inactive. Besides, the result in assay [19] and in assay [20] was inactive.
